In one test the test system is W2. Kind of test: qHTS profiling for inhibitors of Plasmodium falciparum proliferation (AID 504749). Also: nearly all actives have a fitted effect of over 60% in size. Also: potency is read from the fitted curve at half-maximal effect. To be noted: P. falciparum in erythrocytes, SYBR Green DNA, 72 h; series mostly up to 28.7 µM. The method, boiled down: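 Infected RBCs, 0.3% parasitemia/2.5% Hct final; cpd 72 h, 37 C, 5% CO2; lysis buffer with saponin/triton/SYBR Green I, o/n RT dark; FI 485/535; norm. to artemisinin (0.29 uM) and DMSO.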

For a further test, the system named is HEK293. Kind of test: Cytotoxic Profiling of Annotated Libraries Using Quantitative High-Throughput Screening (AID 1296008). Also: nearly all actives have a fitted effect of over 60% in size. As to max response: % is scaled to controls: 0 for no effect and ±100 for the full control effect. As to conditions: Five cell lines viability, CellTiter-Glo ATP luminescence, 48-72 h; max response: hits give low values. The method, boiled down: (§1)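 Cytotoxicity was measured as CellTiter-Glo ATP luminescence, read after 10 min at room temperature. Compound treatment of the cells lasted 48 or 72 hr at 37 degrees Celsius in a qHTS format.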
For orientation: In ATP-based viability assays light output follows the ATP content of the culture.

In test [1] the test system is HaCat. The description is as above. As to conditions: Five cell lines viability, CellTiter-Glo ATP luminescence, 48-72 h; max response: hits give low values. In outline: as §1
The next test has as its system KB-3-1. Described as above. As to conditions: Five cell lines viability, CellTiter-Glo ATP luminescence, 48-72 h; max response: hits give low values. In outline:
as §1

The test system of test [2] is NIH3T3. The test is described as above. To be noted: Five cell lines viability, CellTiter-Glo ATP luminescence, 48-72 h; max response: hits give low values. The method, boiled down: as §1
The test system of test [3] is HACAT. Nature of the test: qHTS assay to identify novel small-molecules to repurpose for Merkel cell carcinoma treatment (AID 1296009). Also: nearly all actives have a fitted effect of over 60% in size. As to conditions: MCC and control cell lines, CellTiter-Glo viability, 72 h; at 44.8 µM (top of the series) unless noted. The method, boiled down:
(§2)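 72 hr, 37 degree celsius; NPC 8-pt / MIPE 11-pt dose response; compound pinned in DMSO; CellTiter-Glo, 10 min RT, luminescence; normalized to no-cell and DMSO controls.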
(Quantitative high-throughput screening tests each substance at several concentrations.)

Another test deals with MCC-13. The description is as above. To be noted: MCC and control cell lines, CellTiter-Glo viability, 72 h; series mostly up to 46 µM. In outline:
as §2

For another test, the system named is MCC-26. The test is described as above. To be noted: MCC and control cell lines, CellTiter-Glo viability, 72 h; series mostly up to 46 µM. In outline: as §2
For another test, the system named is MKL-1. The description is as above. As to conditions: MCC and control cell lines, CellTiter-Glo viability, 72 h; series mostly up to 46 µM. In outline: as §2
The subject of a further test is MKL-2. The description is as above. As to conditions: MCC and control cell lines, CellTiter-Glo viability, 72 h; series mostly up to 46 µM. In outline: as §2
For a further test, the system named is UISO. The test is described as above. As to conditions: MCC and control cell lines, CellTiter-Glo viability, 72 h; series mostly up to 46 µM. In outline:
as §2

The test system of another test is WaGa. The test is described as above. As to conditions: MCC and control cell lines, CellTiter-Glo viability, 72 h; series mostly up to 46 µM. The method, boiled down: as §2
The next test concerns C33A. Nature of the test: Primary qHTS to identify gynecologic anti-cancer compounds using libraries of approved drugs and bioactive compounds (AID 1345084). Also: % is scaled to controls: 0 for no effect and ±100 for the full control effect; nearly all actives have a fitted effect of over 55% in size. To be noted: Gynecologic cancer cell panel viability, ATPlite luminescence, 48 h; series mostly up to 57.5 µM. In outline:
(§3)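 Five-concentration response, 48 h; readout is ATP-driven luciferase luminescence.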

Another test deals with CAOV3. The description is as above. To be noted: Gynecologic cancer cell panel viability, ATPlite luminescence, 48 h; series mostly up to 57.5 µM. The method, boiled down: as §3
The next test relates to CASKI. The test is described as above. To be noted: Gynecologic cancer cell panel viability, ATPlite luminescence, 48 h; series mostly up to 57.5 µM. In outline:
as §3

In the next test the test system is Es-2. The description is as above. As to conditions: Gynecologic cancer cell panel viability, ATPlite luminescence, 48 h; series mostly up to 57.5 µM. The method, boiled down: as §3
In another test the test system is HeLa. Described as above. To be noted: Gynecologic cancer cell panel viability, ATPlite luminescence, 48 h; series mostly up to 57.5 µM. The method, boiled down:
as §3

The test system of a further test is CRL-7250. Nature of the test: Cytotoxic Profiling of Annotated Libraries Using Quantitative High-Throughput Screening (AID 1296008). Also: nearly all actives have a fitted effect of over 60% in size. As to max response: % is scaled to controls: 0 for no effect and ±100 for the full control effect. As to conditions: Five cell lines viability, CellTiter-Glo ATP luminescence, 48-72 h; max response: hits give low values. The method, boiled down:
as §1

Test [4] concerns NIH3T3. Nature of the test: qHTS assay to identify novel small-molecules to repurpose for Merkel cell carcinoma treatment (AID 1296009). Also: nearly all actives have a fitted effect of over 60% in size. To be noted: MCC and control cell lines, CellTiter-Glo viability, 72 h; at 44.8 µM (top of the series). The method, boiled down:
as §2

From PubChem BioAssay (NCATS) come the findings set out here.

Inconclusive results are not listed. Values without a mark were called inactive. The source made the active and inactive calls. Calls follow the shape of the dose curve; as a rule, active = well fitted curve in the direction sought with a large enough effect; inconclusive = small, poorly fitted or top-dose-only effect, or another doubt; inactive = no such curve, though single readings can be large; an effect the other way counts as inactive or inconclusive.

`CC(=O)Nc1ccc(CC(=O)O)cc1`: the Potency entry in the test with W2, in the test with MCC-13, in the test with MCC-26, in the test on MKL-1, with MKL-2 and with UISO was “inactive” throughout. Moreover, the Potency result in the test on WaGa, in the test with C33A, in the test on CAOV3, with CASKI, in the test with Es-2 and with HeLa was “inactive” throughout. Further, the max response is 0.0311% in the test on HEK293, -17.4% in the test with KB-3-1 and -0.623% with NIH3T3 [2]. Also, the compound was classed as inactive in the test with HaCat [1] and in the test with HACAT [3].

`CCOC(=O)[C@H](CCc1ccccc1)N[C@@H](C)C(=O)N1[C@H](C(=O)O)C[C@@H]2CCC[C@@H]21`: the results for the max response in the test on HEK293, in the test with KB-3-1 and with NIH3T3 [2] were 1.35%, 3.06% and 0.794%, respectively. The call in the test with HaCat [1] and with HACAT [3] was inactive. In addition, the Potency entry with MCC-13, with MCC-26, in the test with MKL-1, in the test on MKL-2, in the test with UISO and with WaGa was “inactive” throughout. In addition, the Potency entry with C33A, in the test on CAOV3, in the test with CASKI, with Es-2 and with HeLa was “inactive” each time.

`CC(C)(Cc1c[nH]c2ccccc12)NCC(O)COc1ccccc1C#N` (stereo not drawn): in the test with W2, the Potency is 3.79 µM (active). In addition, the max response in the test with CRL-7250 was -4.9%; with HaCat [1] it was -15.6%; in the test with KB-3-1 it was 19.5%; in the test with NIH3T3 [2] it was -8.73%. The Potency entry in the test with MCC-13, in the test on MCC-26, in the test with MKL-1, in the test with MKL-2, with C33A and in the test with CAOV3 was “inactive” in each case. Also, the Potency entry in the test on CASKI, in the test on Es-2 and with HeLa was “inactive” throughout.

On to `COc1ccc(C(Cl)=C(c2ccc(OC)cc2)c2ccc(OC)cc2)cc1`, for which the outcome in the test with CRL-7250 was inactive. In addition, the max response in the test on HaCat [1] is -3.14%; in the test on KB-3-1, 9.01%; with NIH3T3 [2], -2.4%. The Potency entry in the test on MCC-13, in the test on MKL-1, with MKL-2, with UISO, in the test with WaGa and with C33A was “inactive” in each case. Moreover, the Potency result in the test with CASKI, with Es-2 and in the test on HeLa was “inactive” in each case.

As for `CCOc1cc(OCC)c(C(=O)CCC(=O)O)cc1OCC`, the Potency result in the test on W2, with MCC-13, with MCC-26, in the test with MKL-1, in the test on MKL-2 and with UISO was “inactive” each time. Further, the Potency result in the test on WaGa, with C33A, in the test on CAOV3, in the test on CASKI, with Es-2 and in the test on HeLa was “inactive” throughout. Further, the max response in the test with HEK293 is -0.0497%; with KB-3-1, -0.0013%. In addition, the call in the test with HaCat [1], with NIH3T3 [2], in the test on HACAT [3] and in the test on NIH3T3 [4] was inactive.

Take `CCCCC(CC)CN1CN(CC(CC)CCCC)CC(C)(N)C1` (stereo not drawn): the max response is -21.5% with CRL-7250, -10.2% in the test on HaCat [1], -12.3% in the test with KB-3-1 and -12.8% with NIH3T3 [2]. In addition, the Potency result with MCC-13, in the test with MCC-26, in the test with MKL-1, in the test with WaGa, in the test with C33A and in the test on CAOV3 was “inactive” throughout. The Potency result with CASKI, with Es-2 and in the test with HeLa was “inactive” in each case.

As to `COc1ccc(/C=N/NC(=O)c2ccncc2)cc1OC`, the Potency entry in the test on W2, in the test with MCC-13, in the test on MCC-26, in the test on MKL-1, with MKL-2 and with UISO was “inactive” each time. Further, the Potency result in the test on WaGa, in the test with C33A, in the test with CAOV3, with CASKI, in the test on Es-2 and in the test with HeLa was “inactive” each time. In addition, the max response in the test with HEK293 was -3.6%; in the test on KB-3-1, 0.981%; with NIH3T3 [2], -0.709%. For the same compound, the compound was classed as inactive in the test on HaCat [1] and in the test on HACAT [3].
